In PubChem BioAssay (Tox21) one finds Potency data, which are given here for eight compounds.

“And” between values parts separate entries of the source, which are not always exact repeats. Equal values may be shown once. Values without a mark were called inactive. Records with an inconclusive call do not appear. The source made the active and inactive calls. Unless noted, calls follow the shape of the dose curve; as a rule, active = well fitted curve in the direction sought with a large enough effect in the repeat runs; inconclusive = weak or mixed curves; inactive = no such curve, though single readings can be large; an effect the other way counts as inactive or inconclusive.

A short description of experiment [1]: Human pregnane X receptor (PXR) small molecule agonists, qHTS cell viability counter screen (AID 1346977). Also: nearly all actives have a fitted effect of over 50% in size. Also: potency is read from the fitted curve at half-maximal effect. The gist of the method: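 In each well, the PXR reporter HepG2 line was checked for viability: CellTiter-Fluor reagent added 23hr post-dosing, fluorescence read after 1hr incubation at 37C.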
A short description of experiment [2]: Caspase-3/7 induction in CHO-K1 cells by small molecules, qHTS cell viability counter screen (AID 1346979). Also: nearly all actives have a fitted effect of over 35% in size. Also: potency is read from the fitted curve at half-maximal effect. The gist of the method:
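Following a 5hr settling period, CHO-K1 cells at 1,500 per well received DMSO-dissolved compounds. Cell viability was quantified 16hr later by CellTiter-Fluor fluorescence, measured after 1hr with reagent at 37C.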

Experiment [3] can be described thus: Caspase-3/7 induction in CHO-K1 cells by small molecules, qHTS assay (AID 1346980). Also: nearly all actives have a fitted effect of over 15% in size. Also: potency is read from the fitted curve at half-maximal effect. The procedure, abridged:
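Wild-type CHO-K1 cells exposed to compounds for 17hr at 37 C, 5% CO2. Caspase-3/7 activity then measured by Caspase-Glo 3/7 luminescence after 30min at room temperature.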

The nature of experiment [4]: Caspase-3/7 induction in HepG2 cells by small molecules, qHTS cell viability counter screen (AID 1346981). Also: nearly all actives have a fitted effect of over 30% in size. Also: potency is read from the fitted curve at half-maximal effect. The procedure, abridged:
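Treatment of HepG2 cells with DMSO-delivered compounds ran 16 hr at 37 C following a 5-hr pre-incubation of 2,000 cells/well. CellTiter-Fluor fluorescence, read after 1 hr, served as the viability measure in a qHTS format.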

The target in experiment [5] is Nuclear receptor subfamily 1 group I member 2 (Homo sapiens) (UniProt O75469). Briefly: Human pregnane X receptor (PXR) small molecule agonists, qHTS assay (AID 1346982). Also: nearly all actives have a fitted effect of over 35% in size. Also: potency is read from the fitted curve at half-maximal effect. The procedure, abridged:
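Stable HepG2 line reporting PXR-mediated CYP3A4 expression via luciferase. Treatment: 24 hr with compounds in DMSO at 37 C. Detection: ONE-Glo luminescence.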

In experiment [6] the target is Acetylcholinesterase (Homo sapiens) (UniProt P22303). Briefly: Acetylcholinesterase (AChE) small molecule antagonists: colormetric cell-based qHTS assay (AID 1347395; calls by dose curve; also: nearly all actives have a fitted effect of over 30% in size; also: potency is read from the fitted curve at half-maximal effect). The gist of the method: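 After overnight attachment at 37 C, SH-SY5Y cells get 30 min compound exposure; detection cocktail (acetylthiocholine, DTNB) then incubates 90 min at 37 C, and absorbance reflects AChE-generated thiocholine.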
Sequence of Acetylcholinesterase (Homo sapiens) (P22303 whole entry, looked up): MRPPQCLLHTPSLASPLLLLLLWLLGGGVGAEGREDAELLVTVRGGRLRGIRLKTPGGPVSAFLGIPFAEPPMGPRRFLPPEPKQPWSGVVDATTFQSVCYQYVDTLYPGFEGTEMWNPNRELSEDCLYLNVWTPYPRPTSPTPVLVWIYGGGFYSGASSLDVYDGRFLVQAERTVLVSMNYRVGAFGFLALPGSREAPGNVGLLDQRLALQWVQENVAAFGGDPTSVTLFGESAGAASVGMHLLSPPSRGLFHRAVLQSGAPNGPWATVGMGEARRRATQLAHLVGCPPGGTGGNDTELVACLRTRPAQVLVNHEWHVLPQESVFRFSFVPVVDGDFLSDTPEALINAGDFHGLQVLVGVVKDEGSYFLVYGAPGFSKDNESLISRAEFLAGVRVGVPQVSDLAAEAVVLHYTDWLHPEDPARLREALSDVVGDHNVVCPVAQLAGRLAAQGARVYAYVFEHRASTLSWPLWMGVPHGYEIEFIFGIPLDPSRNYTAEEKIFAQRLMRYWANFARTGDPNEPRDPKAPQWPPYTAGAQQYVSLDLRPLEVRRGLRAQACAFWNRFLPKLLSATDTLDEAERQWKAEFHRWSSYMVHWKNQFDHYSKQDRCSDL

Experiment [7] shares this target. In words: Acetylcholinesterase (AChE) small molecule antagonists: enzyme-based qHTS assay (AID 1347397; calls by dose curve; also: nearly all actives have a fitted effect of over 55% in size; also: potency is read from the fitted curve at half-maximal effect). Conditions: Potency: AChE enzyme activity inhibition. The gist of the method: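 Colorimetric DTNB read-out of thiocholine released from acetylthiocholine by recombinant human AChE (50 mU/mL as dispensed). Compounds were preincubated 30 min at RT before substrate/DTNB addition, with a 10 min RT reaction.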

The target is the same in experiment [8]. Briefly: Acetylcholinesterase (AChE) small molecule antagonists: fluorescence cell-based qHTS assay (AID 1347398; calls by dose curve; also: nearly all actives have a fitted effect of over 50% in size; also: potency is read from the fitted curve at half-maximal effect). As to conditions: Potency: AChE activity. The procedure, abridged:
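SH-SY5Y, 2,000 cells/well, attached overnight; cmpd 30 min 37 C; acetylthiocholine/Thiolite Green cocktail 40 min RT; fluorescence Ex/Em 490/520 nm.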

The target is the same in experiment [9]. In words: Acetylcholinesterase (AChE) small molecule antagonists: enzyme-based qHTS assay with human liver microsomes (AID 1347399; calls by dose curve; also: nearly all actives have a fitted effect of over 60% in size; also: potency is read from the fitted curve at half-maximal effect). As to conditions: Potency: qHTS inhibition. The gist of the method:
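Recombinant human AChE (50 mU/mL in the enzyme mix) and human liver microsomes (0.25 mg/mL final) were preincubated with compound and NADPH (0.25 mg/mL final) for 30 min at 37 C. Acetylthiocholine/DTNB was then added; thiocholine was read colorimetrically after 10 min at room temperature.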

The nature of experiment [10]: Caspase-3/7 induction in HepG2 cells by small molecules, qHTS assay (AID 1346978). Also: nearly all actives have a fitted effect of over 15% in size. Also: potency is read from the fitted curve at half-maximal effect. The gist of the method:
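Wild-type HepG2 cells, 2,000/well, settled 5 hr at 37 C and 5% CO2, then compound-treated for 17 hr; caspase-3/7 activity read by luminescent Caspase-Glo 3/7 after 30 min at room temperature.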

Experiment [11] has as its target Cytochrome P450 2D6 (Homo sapiens) (UniProt P10635). In words: Cytochrome P450 Family 2 Subfamily D Member 6 (CYP2D6) small molecule antagonists: luciferase reporter qHTS assay (AID 1671196). Also: nearly all actives have a fitted effect of over 50% in size. Also: potency is read from the fitted curve at half-maximal effect. The gist of the method:
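Chemicals tested for interference with CYP2D6 activity; proluciferin substrate, NADPH regeneration, 1 h at room temperature, luminescent detection.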

Experiment [12] deals with Cytochrome P450 2C19 (Homo sapiens) (UniProt P33261). In words: Cytochrome P450 Family 2 Subfamily C Member 19 (CYP2C19) small molecule antagonists: luciferase reporter qHTS assay (AID 1671197). Also: nearly all actives have a fitted effect of over 65% in size. Also: potency is read from the fitted curve at half-maximal effect. The procedure, abridged:
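Compounds were tested on CYP2C19 activity via proluciferin conversion to luciferin. The 37C, 1 h reaction followed NADPH addition; detection reagent stopped it.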

For experiment [13], the target named is Cytochrome P450 1A2 (Homo sapiens) (UniProt P05177). Briefly: Cytochrome P450 Family 1 Subfamily A Member 2 (CYP1A2) small molecule antagonists: luciferase reporter qHTS assay (AID 1671199). Also: nearly all actives have a fitted effect of over 50% in size. Also: potency is read from the fitted curve at half-maximal effect. The procedure, abridged: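 Read-out is luminescence from luciferin detection reagent (20 min) proportional to CYP1A2 activity; compounds in DMSO preincubated 10 min with enzyme and proluciferin substrate, then NADPH regeneration solution, 1 h, room temperature.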
Sequence of Cytochrome P450 1A2 (Homo sapiens) (P05177 whole entry, looked up): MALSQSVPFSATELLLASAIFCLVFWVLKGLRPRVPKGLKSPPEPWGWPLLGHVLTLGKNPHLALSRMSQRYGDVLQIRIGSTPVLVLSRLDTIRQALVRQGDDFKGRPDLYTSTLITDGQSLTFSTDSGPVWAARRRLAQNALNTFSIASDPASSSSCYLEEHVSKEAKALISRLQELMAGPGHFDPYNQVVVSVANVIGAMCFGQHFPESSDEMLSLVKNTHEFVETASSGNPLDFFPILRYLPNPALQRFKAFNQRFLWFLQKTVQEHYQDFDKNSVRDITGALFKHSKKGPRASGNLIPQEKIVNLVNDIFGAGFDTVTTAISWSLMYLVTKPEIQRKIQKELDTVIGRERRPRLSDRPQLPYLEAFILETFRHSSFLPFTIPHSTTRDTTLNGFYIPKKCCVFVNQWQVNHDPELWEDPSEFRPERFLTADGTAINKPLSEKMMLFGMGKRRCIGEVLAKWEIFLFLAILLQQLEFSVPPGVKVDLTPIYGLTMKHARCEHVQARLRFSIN

Experiment [14] addresses Cytochrome P450 2C9 (Homo sapiens) (UniProt P11712). In words: Cytochrome P450 Family 2 Subfamily C Member 9 (CYP2C9) small molecule antagonists: luciferase reporter qHTS assay (AID 1671198). Also: nearly all actives have a fitted effect of over 50% in size. Also: potency is read from the fitted curve at half-maximal effect. The gist of the method: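 P450-Glo proluciferin substrate with CYP2C9 enzyme; 10 min RT preincubation, then NADPH regeneration 1 h at 37C; luciferin detection reagent 20 min RT, luminescence in relative luminescence units.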

Experiment [15] addresses Voltage-gated inwardly rectifying potassium channel KCNH2 (Homo sapiens) (UniProt Q12809). In words: Human Ether-a-go-go-Related Gene (hERG) channel small molecule antagonists: fluorescence cell-based qHTS assay (AID 1671200). The procedure, abridged:
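In this thallium-flux screen, overnight-cultured U2OS cells bearing the channel are dye-loaded in darkness for an hour, rested 10 min at room temperature, and then monitored kinetically at 480/540 nm for two minutes post-stimulus.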

Experiment [16] has as its target Cytochrome P450 3A4 (Homo sapiens) (UniProt P08684). In words: Cytochrome P450 Family 3 Subfamily A Member 4 (CYP3A4) small molecule antagonists: luciferase reporter qHTS assay (AID 1671201). The gist of the method:
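CYP3A4 activity was followed with a P450-Glo proluciferin substrate. Test compounds in DMSO were preincubated 10 min; NADPH regeneration then ran 1 h, and light output was read 20 min after detection reagent.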

Sequence of Cytochrome P450 2D6 (Homo sapiens) (P10635 whole entry, looked up): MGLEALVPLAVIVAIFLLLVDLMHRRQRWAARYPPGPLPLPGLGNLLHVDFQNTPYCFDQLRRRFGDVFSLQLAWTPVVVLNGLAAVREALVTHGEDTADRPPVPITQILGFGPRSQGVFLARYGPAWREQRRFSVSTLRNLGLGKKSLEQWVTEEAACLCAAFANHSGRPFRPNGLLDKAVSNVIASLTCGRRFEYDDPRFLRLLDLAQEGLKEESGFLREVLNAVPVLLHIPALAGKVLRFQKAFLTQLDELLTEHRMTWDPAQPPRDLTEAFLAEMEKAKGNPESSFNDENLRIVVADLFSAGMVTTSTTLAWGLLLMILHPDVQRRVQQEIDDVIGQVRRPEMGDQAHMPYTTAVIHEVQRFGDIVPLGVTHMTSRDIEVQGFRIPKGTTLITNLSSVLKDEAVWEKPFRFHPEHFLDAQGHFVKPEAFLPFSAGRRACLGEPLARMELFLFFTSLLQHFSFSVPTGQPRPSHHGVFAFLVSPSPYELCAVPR
Sequence of Nuclear receptor subfamily 1 group I member 2 (Homo sapiens) (O75469 whole entry, looked up): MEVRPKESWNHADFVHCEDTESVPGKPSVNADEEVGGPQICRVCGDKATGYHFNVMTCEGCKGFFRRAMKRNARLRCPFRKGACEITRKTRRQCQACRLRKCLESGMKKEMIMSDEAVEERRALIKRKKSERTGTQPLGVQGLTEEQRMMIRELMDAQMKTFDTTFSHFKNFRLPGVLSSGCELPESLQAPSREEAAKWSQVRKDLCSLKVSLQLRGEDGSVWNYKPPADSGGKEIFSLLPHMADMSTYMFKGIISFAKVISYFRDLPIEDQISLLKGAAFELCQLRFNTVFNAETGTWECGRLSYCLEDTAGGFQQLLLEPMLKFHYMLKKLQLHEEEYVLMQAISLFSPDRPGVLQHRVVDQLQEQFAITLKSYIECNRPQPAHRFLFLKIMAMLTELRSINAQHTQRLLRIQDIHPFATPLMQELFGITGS
Sequence of Cytochrome P450 3A4 (Homo sapiens) (P08684 whole entry, looked up): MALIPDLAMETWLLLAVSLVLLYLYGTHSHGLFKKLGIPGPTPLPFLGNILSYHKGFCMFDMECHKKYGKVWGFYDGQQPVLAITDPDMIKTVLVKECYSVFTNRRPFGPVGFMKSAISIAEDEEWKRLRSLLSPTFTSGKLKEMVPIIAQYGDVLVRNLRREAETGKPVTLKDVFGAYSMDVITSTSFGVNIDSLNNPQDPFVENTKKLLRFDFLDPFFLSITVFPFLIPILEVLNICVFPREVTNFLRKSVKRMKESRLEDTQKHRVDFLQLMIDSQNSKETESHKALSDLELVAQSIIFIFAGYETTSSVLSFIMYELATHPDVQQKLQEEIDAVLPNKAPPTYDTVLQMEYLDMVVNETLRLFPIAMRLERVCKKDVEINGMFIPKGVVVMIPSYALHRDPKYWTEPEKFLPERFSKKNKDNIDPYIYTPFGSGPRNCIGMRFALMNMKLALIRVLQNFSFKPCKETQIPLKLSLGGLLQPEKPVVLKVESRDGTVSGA
Sequence of Cytochrome P450 2C9 (Homo sapiens) (P11712 whole entry, looked up): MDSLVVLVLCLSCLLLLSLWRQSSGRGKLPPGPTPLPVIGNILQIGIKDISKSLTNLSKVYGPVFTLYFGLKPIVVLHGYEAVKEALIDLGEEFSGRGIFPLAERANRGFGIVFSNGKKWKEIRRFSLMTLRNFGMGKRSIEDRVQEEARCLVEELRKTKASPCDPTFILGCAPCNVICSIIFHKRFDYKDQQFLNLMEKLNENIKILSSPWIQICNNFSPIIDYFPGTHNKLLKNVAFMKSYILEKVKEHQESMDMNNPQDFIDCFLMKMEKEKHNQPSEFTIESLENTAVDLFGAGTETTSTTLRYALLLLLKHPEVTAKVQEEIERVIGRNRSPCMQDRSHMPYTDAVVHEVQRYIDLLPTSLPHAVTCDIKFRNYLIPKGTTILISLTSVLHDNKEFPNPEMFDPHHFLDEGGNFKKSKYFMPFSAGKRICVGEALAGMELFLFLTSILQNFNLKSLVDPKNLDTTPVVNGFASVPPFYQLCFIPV
Sequence of Cytochrome P450 2C19 (Homo sapiens) (P33261 whole entry, looked up): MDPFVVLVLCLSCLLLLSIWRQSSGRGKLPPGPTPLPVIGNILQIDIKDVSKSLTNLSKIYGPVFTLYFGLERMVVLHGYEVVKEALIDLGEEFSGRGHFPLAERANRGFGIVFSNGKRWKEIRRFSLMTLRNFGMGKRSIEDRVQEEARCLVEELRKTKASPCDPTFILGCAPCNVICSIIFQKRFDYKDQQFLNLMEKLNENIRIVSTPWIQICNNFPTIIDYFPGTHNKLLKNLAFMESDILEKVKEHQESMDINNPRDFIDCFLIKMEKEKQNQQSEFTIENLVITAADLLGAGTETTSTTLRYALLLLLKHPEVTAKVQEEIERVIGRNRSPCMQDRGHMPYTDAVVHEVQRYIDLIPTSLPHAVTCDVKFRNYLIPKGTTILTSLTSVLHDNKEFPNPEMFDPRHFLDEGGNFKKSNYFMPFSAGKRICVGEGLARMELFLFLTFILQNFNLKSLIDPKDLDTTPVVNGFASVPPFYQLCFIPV
Sequence of Voltage-gated inwardly rectifying potassium channel KCNH2 (Homo sapiens) (Q12809 whole entry, looked up): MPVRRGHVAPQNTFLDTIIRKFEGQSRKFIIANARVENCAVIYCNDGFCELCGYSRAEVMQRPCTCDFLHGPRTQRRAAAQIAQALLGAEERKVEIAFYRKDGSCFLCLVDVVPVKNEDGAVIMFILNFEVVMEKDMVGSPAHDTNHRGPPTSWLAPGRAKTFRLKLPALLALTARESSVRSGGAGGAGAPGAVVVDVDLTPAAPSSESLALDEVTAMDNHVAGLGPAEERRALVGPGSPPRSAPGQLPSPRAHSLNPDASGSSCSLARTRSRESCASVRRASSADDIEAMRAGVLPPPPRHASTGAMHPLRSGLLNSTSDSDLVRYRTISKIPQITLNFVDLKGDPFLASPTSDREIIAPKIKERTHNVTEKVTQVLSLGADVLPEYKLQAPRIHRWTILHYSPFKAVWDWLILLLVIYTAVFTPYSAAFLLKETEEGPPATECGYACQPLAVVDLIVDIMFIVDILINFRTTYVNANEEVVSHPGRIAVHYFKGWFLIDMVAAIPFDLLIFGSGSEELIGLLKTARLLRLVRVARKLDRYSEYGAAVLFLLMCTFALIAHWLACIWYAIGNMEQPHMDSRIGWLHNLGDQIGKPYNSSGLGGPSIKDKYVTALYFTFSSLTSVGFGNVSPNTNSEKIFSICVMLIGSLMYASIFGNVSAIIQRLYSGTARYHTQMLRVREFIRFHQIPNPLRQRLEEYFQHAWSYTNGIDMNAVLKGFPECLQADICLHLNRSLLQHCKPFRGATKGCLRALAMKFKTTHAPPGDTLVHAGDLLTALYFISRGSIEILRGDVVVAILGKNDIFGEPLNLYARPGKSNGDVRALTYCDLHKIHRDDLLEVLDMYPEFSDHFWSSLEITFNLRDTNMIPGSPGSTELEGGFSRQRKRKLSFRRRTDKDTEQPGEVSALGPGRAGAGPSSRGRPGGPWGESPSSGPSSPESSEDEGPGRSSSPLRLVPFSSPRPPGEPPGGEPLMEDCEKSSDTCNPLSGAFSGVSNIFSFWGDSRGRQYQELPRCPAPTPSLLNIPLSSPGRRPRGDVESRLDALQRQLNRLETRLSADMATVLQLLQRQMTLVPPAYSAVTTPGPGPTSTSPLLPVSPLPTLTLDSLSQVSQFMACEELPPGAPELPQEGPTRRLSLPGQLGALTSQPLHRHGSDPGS

Regarding `Fc1ccc(C(OCCN2CCN(CCCc3ccccc3)CC2)c2ccc(F)cc2)cc1`, the Potency in experiment [1] was 16.8 µM (active); in experiment [2], 11.9 µM (active); in experiment [3], 23.7 µM (active); in experiment [4], 23.7 µM (active). Further, the Potency entry in experiment [5], in experiment [6], in experiment [7], in experiment [8] and in experiment [9] was “inactive” in each case.
Take `C[C@@H]1CC2=CC(=O)CC[C@@H]2[C@H]2CC[C@@]3(C)[C@@H](CC[C@]3(C)O)[C@@H]21`: the Potency entry in [1], in [10], in experiment [3], in experiment [4], in experiment [5] and in experiment [6] was “inactive” each time. Besides, the Potency result in [7], in experiment [8], in experiment [9], in experiment [11] and in experiment [13] was “inactive” each time. The Potency in experiment [12] was 8.71 µM (active).
Take `CCOC(=O)CCN(SN(C)C(=O)Oc1cccc2c1OC(C)(C)C2)C(C)C`: the Potency entry in experiment [1], in experiment [10] and in experiment [3] was “inactive” each time. Further, the Potency in experiment [6] was 0.252 µM (active); in [7], 0.1 µM (active); in experiment [8] it was 0.1 µM (active); in experiment [9] it was 0.796 µM (active); in experiment [12], 17.8 µM (active); in experiment [14], 12.6 µM (active). Also, in experiment [13], the Potency was 22.4 µM (active).
For `CNC(=O)Oc1cc(C)cc(C(C)C)c1`, the Potency entry in experiment [1], in experiment [10], in experiment [3], in experiment [14] and in experiment [15] was “inactive” in each case. Further, the Potency in experiment [6] was 0.633 µM (active); in [7], 0.399 µM (active); in [8], 0.178 µM (active); in experiment [9], 5.03 µM (active); in experiment [11], 39.9 µM (active); in experiment [12], 20 µM (active). Also, in experiment [13], the Potency is 20 µM (active).
With `CSC1=N[C@@](C)(c2ccccc2)C(=O)N1Nc1ccccc1`, the Potency result in experiment [10], in [3], in experiment [6], in [7], in [8] and in experiment [9] was “inactive” throughout. The Potency entry in [15] is “inactive”. In addition, the Potency in experiment [2] is 8.63 µM (active); in [12], 1.12 µM (active); in experiment [14], 35.6 µM (active); in experiment [16], 31.7 µM (active).
Turning to `Cc1ccc2cc3c(ccc4ccccc43)c3c2c1CC3`, the Potency in [10] was 6.13 µM (active); in experiment [5], 6.13 µM (active); in [12], 40 µM (active); in [14] it was 5.65 µM (active); in [13], 0.449 µM (active); in experiment [16] it was 8.96 µM (active). Moreover, the Potency result in experiment [2], in experiment [3], in [6], in experiment [7], in experiment [8] and in experiment [9] was “inactive” each time. Also, the Potency entry in experiment [11] and in experiment [15] was “inactive” each time.
With `c1ccc(N=NNc2ccccc2)cc1`, the Potency result in [10], in [3], in experiment [7], in experiment [8] and in experiment [9] was “inactive” in each case. Also, the Potency in experiment [2] is 56.4 µM (active); in experiment [4], 28.3 µM (active); in experiment [5], 31.7 µM (active) and 30.6 µM (active); in experiment [11], 65.4 µM (active) and 63.3 µM (active); in experiment [12] it was 23.2 µM (active) and 50.2 µM (active); in experiment [14], 26 µM (active) and 31.7 µM (active). Also, the Potency in [13] is 13.1 µM (active) and 15.9 µM (active); in [16], 26 µM (active).
For `CN1C2CCC(C)(C)C1CC(OC(=O)C(O)(c1cccs1)c1cccs1)C2` (centres undefined), the Potency entry in [10], in experiment [2], in experiment [3], in [4], in experiment [6] and in experiment [7] was “inactive” in each case. The Potency entry in experiment [8], in experiment [9], in experiment [12], in experiment [14] and in [13] was “inactive” in each case. The Potency in experiment [11] is 15.5 µM (active); in experiment [16], 0.219 µM (active).
